nsP2pro inh: CHIKV nsP2 protease inhibition, primary qHTS; Q8JUX6; FRET peptide cleavage, nsP2pro, fluorescence 1 h; Potency, µM (titrated, usually from 24.9 µM), inactives show at the highest dose activity change, negative = inhibition, usual class: inhibitors; actives 1.1% (n = 31,000); AID 1964107; note: nearly all actives have a fitted effect of over 60% in size
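FRET cleavage of 2.5 uM peptide 2 by 150 nM CHIKV protease domain at pH 8.0 (Tris, Tween 20). Compounds at 7 concentrations (up to 25 uM) preincubated 15 min. Fluorescence read after 1 h at room temperature.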
nsP2 cell sec: secondary cell-based test for CHIKV nsP2 protease inhibitors; shares compounds with nsP2pro inh; cell-based CHIKV nsP2 protease reporter assay; Potency, µM (series often up to 51.1 µM), without a hit: at the highest dose activity change, negative = inhibition, actives largely listed as inhibitors; actives 10% (n = 450); AID 1964100; note: nearly all actives have a fitted effect of over 70% in size
NSP2 full ctr: inhibits full-length CHIKV NSP2 enzyme; Potency, µM (doses to about 50.7 µM), inactives show at the highest dose activity change, negative = inhibition, most hits filed as inhibitors; Full-length CHIKV NSP2 protease enzymatic counterscreen; AID 1964101; actives 39% (n = 410); shares compounds with nsP2pro inh; note: nearly all actives have a fitted effect of over 65% in size
Furin counterscr: selectivity counter-screen for CHIKV nsP2 protease inhibitors: human furin. shares compounds with nsP2pro inh. Recombinant human furin enzymatic counterscreen, fluorogenic substrate. Potency, µM (top dose mostly 50.6 µM), inactives show at the highest dose activity change, negative = inhibition, usual class: inhibitors. actives 6% (n = 410)
NS23 peptide cs: blocks CHIKV nsP2 protease cleavage of endogenous NS2/3 peptide; shares compounds with nsP2pro inh; Purified CHIKV nsP2 protease, endogenous NS2/3 peptide cleavage; Potency, µM (titrated, usually from 51 µM), without a hit: at the top dose activity change, negative = inhibition, most hits filed as inhibitors; actives 34% (n = 410); AID 1964103; note: nearly all actives have a fitted effect of over 55% in size
Papain cs: selectivity counter-screen for CHIKV nsP2 protease inhibitors: papain. shares compounds with nsP2pro inh. purified papain protease activity, enzymatic inhibition. Potency, µM (highest dose often 51 µM), inactives show at the highest dose activity change, negative = inhibition, usual class: inhibitors. actives 5% (n = 410). AID 1964104
Target sequence (P00784 whole entry, looked up): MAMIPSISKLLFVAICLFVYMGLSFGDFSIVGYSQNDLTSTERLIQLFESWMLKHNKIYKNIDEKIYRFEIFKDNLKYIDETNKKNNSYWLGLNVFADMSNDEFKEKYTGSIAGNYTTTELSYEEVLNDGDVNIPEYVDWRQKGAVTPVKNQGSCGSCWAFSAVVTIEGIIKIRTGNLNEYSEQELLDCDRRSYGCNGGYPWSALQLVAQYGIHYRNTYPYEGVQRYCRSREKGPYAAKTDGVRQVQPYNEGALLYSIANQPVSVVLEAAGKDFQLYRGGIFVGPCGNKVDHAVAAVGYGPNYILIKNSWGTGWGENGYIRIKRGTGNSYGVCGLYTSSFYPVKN
nsP2pro confirm: CHIKV nsP2 protease inhibition, confirmatory qHTS | shares compounds with nsP2pro inh | CHIKV nsP2 protease enzymatic activity, qHTS | Potency, µM (highest dose often 25.5 µM), for inactives: top-dose activity change, negative = inhibition, hits mostly inhibitors | actives 43% (n = 410) | AID 1964105; note: nearly all actives have a fitted effect of over 75% in size
HCV NS3 4A cs: selectivity counter-screen for CHIKV nsP2 protease inhibitors: HCV NS3/4A; shares compounds with nsP2pro inh; HCV NS3/4A protease biochemical counterscreen; Potency, µM (doses to about 50.9 µM), usual class: inhibitors; actives 20% (n = 410); note: nearly all actives have a fitted effect of over 55% in size
Starred values were filed as active, the others as inactive; i = inactive; ? = inconclusive; ! = repeats disagree; [ ] = another dose, or the depositor's remark. The full list was thinned out, with hits kept by preference. Calls come from the whole dose curve. % is set by controls: 0 for no effect and ±100 for the full control effect; potency is the fitted concentration of half-maximal effect.

SMILES	nsP2pro inh	others
Nc1nc2c(s1)C(c1ccccc1Cl)CC(=O)N2 (stereo unspecified)	10µM*!	nsP2 cell sec=-40.1%;NSP2 full ctr=1.63µM*;Furin counterscr=-5.0%;NS23 peptide cs=3.66µM*;Papain cs=9.0%;nsP2pro confirm=4µM*;HCV NS3 4A cs=i
O=c1c2ccccc2[se]n1-c1ccccc1	4.42µM*	nsP2 cell sec=?;NSP2 full ctr=?;Furin counterscr=2.06µM*;NS23 peptide cs=9.19µM*;Papain cs=-10.9%;nsP2pro confirm=2.25µM*;HCV NS3 4A cs=3.66µM*
CC(=O)N1CCC(Cc2ccc(C(=O)N(C)Cc3cccnc3)cc2)CC1	1.4%
CC(N)Cc1c[nH]c2ccccc12 (stereo unspecified)	-12.2%
O=C(Nc1ccc(OC(F)(F)F)cc1)c1cc(-c2ccc(Cl)cc2)on1	-15.3%
Cc1cc(C)n(Cc2ccc(C(=O)N3CC4CC(C3)[C@H]3CCCC(=O)N3C4)o2)n1 (stereo partly specified)	-0.8%
O=C(O)c1cccc(-c2noc(-c3cccc(C(F)(F)F)c3)n2)c1	i
O=C(Nc1ncc(Cc2ccccc2)s1)c1ccc(-c2cccc([N+](=O)[O-])c2)o1	-10.7%
O=S(=O)(Nc1ccccc1)c1ccc(NCc2cccc(Cl)c2O)cc1	-23.3%
O=C(Nc1ccc2c(N3CCOCC3)ncnc2c1)c1cccc(Cl)c1	i
O=c1[nH]c(-c2ccc(C(F)(F)F)cc2)nc2c1CSCC2	?	nsP2 cell sec=12.4%;NSP2 full ctr=-10.0%;Furin counterscr=-0.4%;NS23 peptide cs=-1.0%;Papain cs=-0.8%;nsP2pro confirm=-9.5%;HCV NS3 4A cs=i
O=C1Nc2ccccc2CN(Cc2ccccc2)C12CCNC2 (stereo unspecified)	?	nsP2 cell sec=43.4%
O=C(Nc1cccnn1)N1CCN(c2nccc(-c3ccc(F)c(F)c3)n2)CC1	-1.0%[39.2 µM]
COc1ccc(-c2ccc(NS(=O)(=O)c3ccccc3)cc2)nn1	-2.0%
C=CCNC1=C2C[C@@H](C)C[C@H](OC)[C@H](O)[C@@H](C)/C=C(\C)[C@H](OC(N)=O)[C@@H](OC)/C=C\C=C(/C)C(=O)NC(=CC1=O)C2=O	-23.5%
CN1C(C(=O)Nc2ccc(OC(F)(F)F)cc2)=CC(c2cccs2)=NS1(=O)=O	-14.8%
O=C(O)CCCCCCCCC(=O)O	-9.3%[39.2 µM]
CNc1oc(-c2c[nH]c3ccccc23)nc1C#N	i
O=C([C@@H]1C[C@H](Oc2cccnc2)CN1C(=O)c1cc2ccccc2[nH]1)N1CCCC1	1.9%
Cc1cccc(C(=O)Nc2ccc(N3CC=C(c4ccccc4C)CC3)c(C(=O)O)c2)c1	9.53µM*	nsP2 cell sec=30.4%;NSP2 full ctr=2.06µM*;Furin counterscr=?;NS23 peptide cs=7.3µM*;Papain cs=1.4%;nsP2pro confirm=5.04µM*;HCV NS3 4A cs=1.63µM*
Cc1ccc(CNc2ncnc3ccc(-c4ccoc4)cc23)o1	i
COC(=O)N[C@H](C(=O)N1CCC[C@H]1c1ncc(-c2ccc3c(c2)O[C@@H](c2ccccc2)n2c-3cc3cc(-c4cnc([C@@H]5CCCN5C(=O)[C@@H](NC(=O)OC)C(C)C)[nH]4)ccc32)[nH]1)C(C)C	-0.2%
CC1(C)OC(=O)C=C[C@@]2(C)C1CC(=O)[C@]1(C)C2CC[C@@]2(C)[C@H](c3ccoc3)OC(=O)[C@H]3O[C@]321 (stereo partly specified)	3.42µM*	nsP2 cell sec=4.8%[17.6 µM];NSP2 full ctr=?;Furin counterscr=5.9%[17.3 µM];NS23 peptide cs=-10.8%[17.2 µM];Papain cs=-3.7%[17.2 µM];nsP2pro confirm=-28.4%[8.62 µM];HCV NS3 4A cs=i
Cc1ccc(-c2nccc(=O)n2C(C)C(=O)NCCc2ccccc2)cc1 (stereo unspecified)	i
c1csc(CNc2ccc(N3CCCCC3)cc2)c1	i
SMILES	nsP2pro inh	others
COc1ccc(-n2nc(C)c([C@@H]3C=C[C@@H](NC(=S)NCC(C)C)C3)c2C)cc1	44.5%[39.2 µM]
CC(=O)Nc1sc2c(c1-c1nc3ccccc3o1)CCN(C(C)C)C2	i
COc1cc(CC(=O)O)ccc1O	-21.8%
CN1CCC(Nc2nc(Nc3ccc(Oc4ccccc4)cc3)c3c(=O)[nH]cc(Br)c3n2)CC1	103.3%
Cc1ccc(S(=O)(=O)Nc2cc(Cl)c(O)c3ccccc23)c(C)c1	2.51µM*	nsP2 cell sec=6.51µM*;NSP2 full ctr=7.3µM*;Furin counterscr=-14.8%;NS23 peptide cs=1.83µM*;Papain cs=-10.3%;nsP2pro confirm=2.25µM*;HCV NS3 4A cs=?
O=C(NC1CCCc2c1cnn2-c1ccc(F)cc1F)c1ccccn1 (stereo unspecified)	7.94µM*!	nsP2 cell sec=9.1%;NSP2 full ctr=-2.3%;Furin counterscr=-1.0%;NS23 peptide cs=14.5%;Papain cs=-5.0%;nsP2pro confirm=11.8%;HCV NS3 4A cs=i
Cc1ccc(C)c(NC(=O)Cn2c(=O)ccc3cc(S(=O)(=O)N4CCCC4)ccc32)c1	-20.2%
Cc1ccccc1C(=O)Nc1ccc(NC(=O)c2cccs2)cc1	18.0%
Cc1ccc(C)c(N2CCN(C(c3ccc(F)cc3)c3nnc(-c4ccccc4)o3)CC2)c1 (stereo unspecified)	?	nsP2 cell sec=-2.9%;NSP2 full ctr=20.6µM*;Furin counterscr=-6.3%;NS23 peptide cs=?;Papain cs=-10.2%;nsP2pro confirm=?;HCV NS3 4A cs=11.6µM*
Fc1cc(Cl)cc(-c2ccc(CNc3nc(-c4ccccc4C(F)(F)F)nc4ccccc34)cc2)c1	-10.7%
COc1cc(CCO)ccc1O[C@@H]1O[C@H](CO)[C@@H](O)[C@H](O)[C@H]1O	?	nsP2 cell sec=-6.1%[33.5 µM];NSP2 full ctr=-27.3%[33.5 µM];Furin counterscr=7.6%[33.5 µM];NS23 peptide cs=-7.8%[33.5 µM];Papain cs=-7.3%[33.5 µM];nsP2pro confirm=?;HCV NS3 4A cs=i
CC(C)N1CCc2c(sc(NC(=O)C3CCCC3)c2-c2nc3ccccc3s2)C1	-0.9%
CN1CCc2nc(C(=O)N[C@@H]3C[C@@H](C(=O)N(C)C)CC[C@@H]3NC(=O)C(=O)Nc3ccc(Cl)cn3)sc2C1	?	nsP2 cell sec=-10.1%;NSP2 full ctr=14.4%;Furin counterscr=12.2%;NS23 peptide cs=5.8%;Papain cs=-4.0%;nsP2pro confirm=-11.6%;HCV NS3 4A cs=i
CNc1oc(-c2cccc3ccccc23)nc1C(=O)OC	-7.6%
Cc1ccsc1CN(C)c1ncnc2ccc(-c3ccoc3)cc12	-22.1%
O[C@@H]1[C@@H](O)[C@@H](O)OC[C@@H]1O	-10.9%[78.4 µM]
NC(=O)c1ccc[n+](C2OC(COP(=O)([O-])OP(=O)(O)OCC3OC(n4cnc5c(N)ncnc54)C(O)C3O)C(O)C2O)c1 (stereo unspecified)	-13.3%
CCOc1cc(/C=C(\C#N)C(=O)Nc2ccc(OC)cc2)ccc1OCc1cc(=O)n2nc(CC)sc2n1	-16.9%
N[C@H]1[C@H](O)[C@@H](N2CCCCC2)[C@@H]2OC[C@H]1O2	-0.7%[39.2 µM]
C=C1[C@@H]2CC[C@@]3(C)[C@H](c4ccoc4)OC(=O)C[C@]13O[C@H]1CC(=O)C(C)(C)[C@H](C(OC(C)=O)C(=O)OC)[C@]12C (stereo partly specified)	-17.7%[10 µM]
O=C1Nc2ccccc2CC12CCN2Cc1ccc(OC(F)(F)F)cc1 (stereo unspecified)	1.7%
CCNC(=O)N[C@@H]1C=C[C@@H](c2c(C)nn(-c3ccc(C(C)C)cc3)c2C)C1	-4.3%[39.2 µM]
C=C(C(=O)O)C1CC2=C(C)C(=O)CC2C(C)CC1O (stereo unspecified)	4.42µM*	nsP2 cell sec=?;NSP2 full ctr=?;Furin counterscr=-4.6%;NS23 peptide cs=?;Papain cs=-3.2%;nsP2pro confirm=?;HCV NS3 4A cs=i
Cc1cc(NS(=O)(=O)c2ccc(C(=O)NCc3ccc(Cl)c(Cl)c3)cc2)no1	i

Screening data deposited in PubChem BioAssay by National Center for Advancing Translational Sciences (NCATS).
